Screening data (PubChem)
DUSP3 inh: inhibitors of human VHR1 phosphatase (DUSP3). P51452. recombinant VHR phosphatase, colorimetric substrate read-out. inhibition, % at 20 µM. 50,000 compounds, 0.7% hits. AID 1992; in the data active = inhibition above about 60%
Target sequence (P51452 whole entry, looked up): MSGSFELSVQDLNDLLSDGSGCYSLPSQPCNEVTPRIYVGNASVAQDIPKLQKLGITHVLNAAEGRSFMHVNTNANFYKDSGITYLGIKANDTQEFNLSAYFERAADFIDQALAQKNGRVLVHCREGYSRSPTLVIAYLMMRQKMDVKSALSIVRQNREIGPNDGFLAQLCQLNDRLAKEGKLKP
Starred values were filed as active, the others as inactive. The entries come from a sample that favours hits as a whole.

SMILES | DUSP3 inh
CCn1c(O)c(N=NC(=O)c2ccccc2Cl)c2ccccc21 | -10
CCC(C)c1ccc(OCCOc2c(Cl)cc(/C=N/n3cnnc3)cc2OC)cc1 (stereo not drawn) | -2
CCCCn1c(O)c(C2=c3ccccc3=NC2=O)sc1=S | -8
COc1ccc(N2C(=O)NC(=O)/C(=C/c3cn(CCOc4ccccc4OC)c4ccccc34)C2=O)cc1 | -15
C=CCN1C(=O)/C(=C\c2cccc(OS(=O)(=O)c3ccc(C)cc3)c2)SC1=S | -10
CC(C)CNC(=O)CCCOc1ccc(Cl)cc1Cl | 6
O=C1/C(=C/c2cccc(Br)c2)SC(=S)N1Cc1ccco1 | 2
COc1ccc(NC(=O)CSc2nc3ccc(N4C(=O)c5ccccc5C4=O)cc3s2)cc1 | 18
COc1cc(OC)cc(C(=O)Nc2ccc(NC(=O)c3ccco3)c(OC)c2)c1 | -10
O=C(NNc1c(F)c(F)c(F)c(F)c1F)C(O)(c1ccccc1)c1ccccc1 | -9
O=C(/C=C/c1ccco1)NCCCCNC(=O)/C=C/c1ccco1 | 26
CCOc1ccc2ccc(OCC)c(/C=C3\C(=O)NC(=O)N(c4ccc5c(c4)OCO5)C3=O)c2c1 | -14
O=c1c2c3c(sc2[nH]c(=S)n1CCc1ccccc1)CCC3 | -7
O=c1[nH]c(/C=C/c2ccc(N3CCOCC3)c([N+](=O)[O-])c2)c([N+](=O)[O-])c(=O)[nH]1 | 80*
COC(=O)c1c(-c2ccc(Cl)cc2)csc1N | 81
CCC(=O)N1c2ccccc2NC2=C(C(=O)CC(c3ccccc3)C2)C1c1ccc(F)cc1 (stereo not drawn) | 113*
CN(C)c1ccc(/C=N/NC(=O)c2ccccc2O)cc1[N+](=O)[O-] | -29
O=C(CSc1ccccc1)Nc1nnc(CSc2ccccc2)s1 | 6
Cc1ccc(S(=O)(=O)Nc2cc(Sc3ncn[nH]3)c(O)c3ccccc23)cc1 | 100*
O=C(Nc1c(Cl)cccc1Cl)C1C2CC/C=C\CC/C=C/CCC21 (stereo not drawn) | 112*
O=C1NC(=O)N(c2ccc(Cl)cc2)C(=O)/C1=C\c1ccc(N2CCCC2)cc1 | 70*
O=C1C=C/C(=N\S(=O)(=O)c2ccccc2)C=C1Cl | 24
COc1ccc(/C=C/C(=O)O)cc1S(=O)(=O)Nc1ccc(C(=O)O)c(O)c1 | -42
CC(=O)C1=C(Nc2ccccc2)CC(C)(O)C(C(C)=O)C1c1ccccc1F (stereo not drawn) | -2
CC1=C(C#N)c2nc(N)c(C#N)c(C)c2/C1=C/c1ccc(-c2ccc(C(=O)O)c(Cl)c2)o1 | 92*
SMILES | DUSP3 inh
C#CCOc1ccc(C=C2C(=O)NC(=S)NC2=O)cc1Br | 54
CC1CCN(C(=O)c2ccc(Cl)cc2)CC1 | -21
O=C1NC(=O)N(c2ccc(Cl)cc2)C(=O)/C1=C/c1ccc(F)cc1 | -15
CCOC(=O)/C=C(\C)Nc1cc(C)nn1-c1ccccc1 | 110*
O=C(Oc1ccc(/C=N/O)cc1)c1ccc(Br)cc1 | 104*
O=C1C2C3C=CC(C3)C2C(=O)N1c1cc([N+](=O)[O-])ccc1O (stereo not drawn) | -18
COc1ccccc1N=Cc1c(O)c(Br)cc2oc3c(c12)CCCC3 | -38
CCOc1ccccc1NC(=O)c1c(NC(=O)c2cccc(F)c2)sc2c1CCC(C)C2 (stereo not drawn) | 116*
Cc1ccc(C)c(S(=O)(=O)Nc2cc(Br)c(O)c3ccccc23)c1 | 10
O=C(COc1ccc(Cl)cc1Cl)OCc1ccccc1 | -7
Cc1cccc(NC(=O)C2C(c3ccccc3)=C2c2ccccc2)c1C | -2
Cc1ccc(/C=C(\C#N)c2nc(-c3ccc(C)c(C)c3)cs2)o1 | 60
COC(=O)c1ccc2c(c1)C1C=CCC1C(c1cccc3ccccc13)N2 (stereo not drawn) | 47
COc1ccc(N2C(=O)/C(=C/c3ccc(I)o3)C(=O)NC2=S)cc1 | 92*
CCOC(=O)c1c(NC(=O)c2cccc(F)c2)sc(C(=O)N(CC)CC)c1C | 1
COC(=O)c1c(N)sc2c1CCCCCC2 | -13
O=C(O)C(Cc1ccccc1)N1C(=O)/C(=C/C=C/c2ccccc2)SC1=S (stereo not drawn) | 92*
O=C1/C(=C/c2ccc(-c3cc(Cl)ccc3Cl)o2)SC(=S)N1Cc1ccco1 | 18
O=C1c2ccccc2C(=O)N1CC(O)Cn1c2ccccc2c2ccccc21 (stereo not drawn) | -4
COc1ccc(C2CC(=O)C3=C(C2)Nc2ccccc2NC3c2ccc(-c3ccccc3)cc2)cc1OC (stereo not drawn) | -16
COc1ccccc1NC(=O)C1=C(C)NC(=O)NC1c1cccc(Cl)c1 (stereo not drawn) | 3
COc1cc(C(=O)NC(NC(=S)Nc2cccc3ccccc23)C(Cl)(Cl)Cl)cc(OC)c1OC (stereo not drawn) | -6
Cc1ccc(/C=C2/SC(=S)N(CCC(=O)Nc3c(C)n(C)n(-c4ccccc4)c3=O)C2=O)cc1 | -28
CCOC(=O)c1sc(NC(=O)c2cc(OC)cc(OC)c2)c(C(N)=O)c1C | -18
CCN(CC)C(=O)c1sc(NC(=O)COc2ccc3ccccc3c2)c(C(=O)OC(C)C)c1C | 1
SMILES | DUSP3 inh
O=C(COc1ccc(Cl)cc1Cl)NCCCOCC(=O)Oc1ccc(Cl)cc1Cl | 104*
Clc1ccc(/C=N/Nc2nc3ccccc3s2)c(Cl)c1 | 4
O=c1c2cnn(-c3ccccc3)c2nc(Cc2ccccc2)n1Cc1ccccc1 | -16
Cc1ccc(/C(N)=N/OC(=O)c2ccccc2F)cc1 | -30
O=C(NCc1cccnc1)c1cc(-c2ccccc2)nc2ccccc12 | 4
CN(C)c1ccc(C2Nc3ccc(C(=O)c4ccccc4)cc3NC3=C2C(=O)CCC3)cc1 (stereo not drawn) | 17
Cc1[nH]c2ccccc2c1/C=C/c1nc2ccccc2c(=O)n1-c1ccc([N+](=O)[O-])cc1 | 8
